Screening results: PubChem BioAssay, National Center for Advancing Translational Sciences (NCATS)
EPAC2 ag: agonists of human EPAC2 (RAPGEF4) | Potency, µM (highest dose often 154 µM), without a hit: at the top dose activation, hits mostly activators | actives 0.079% (n = 360,000) | EPAC2 activation, biochemical qHTS; response scale: 100% = 6.5 mM cAMP response | Q8WZA2; further: nearly all actives have a fitted effect of over 50% in size
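Guanine nucleotide exchange by EPAC2 is measured as reduced fluorescence of BODIPY-GDP once it is released from 250 nM Rap1B. Plates are read kinetically for 30 min at room temperature; results are scaled to 6.5 mM cAMP.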
EPAC1 ag: agonists of human EPAC1; O95398; EPAC1 agonist qHTS, biochemical assay; response scale: 100% = response to 6.5 mM cAMP; Potency, µM (titrated, usually from 154 µM), without a hit: top-dose activation, most hits filed as activators; actives 0.073% (n = 360,000); AID 720707; further: nearly all actives have a fitted effect of over 60% in size
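Fluorescent GDP-exchange assay: 100 nM EPAC1 with 250 nM Rap1B preloaded with BODIPY-GDP and 50 uM GDP; compounds tested as concentration series, 5 min at room temperature, then read every 5 min for 30 min (ex 480/em 540 nm); normalized to 6.5 mM cAMP.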
EPAC1 antag: antagonists of human EPAC1. O95398. Potency, µM (series often up to 115 µM), for inactives: top-dose activity change, negative = inhibition, actives largely listed as inhibitors. actives 0.14% (n = 360,000). EPAC1 GEF assay, Rap1b-BODIPY-GDP exchange fluorescence;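 further: plate controls were vehicle for no effect and positive control for full effect; nearly all actives have a fitted effect of over 50% in size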
EPAC2 antag: blocks human EPAC2 exchange factor; Potency, µM (series often up to 114 µM), inactives show top-dose activity, negative = inhibition, usual class: inhibitors; Q8WZA2; actives 0.18% (n = 360,000); EPAC2 GEF exchange of Rap1B-BODIPY-GDP, fluorescence; AID 720708; further: on the % scale 0 is the no-effect control and ±100 the full control effect; nearly all actives have a fitted effect of over 45% in size
USP1 inh: inhibitors of human USP1/UAF1 deubiquitinase; O94782; Potency, µM (titrated, usually from 57.1 µM), inactives show at the highest dose activity change, negative = inhibition, usual class: inhibitors; recombinant USP1/UAF1, Ub-Rhodamine cleavage fluorescence; actives 0.23% (n = 390,000); further: on the % scale 0 is the no-effect control and ±100 the full control effect; nearly all actives have a fitted effect of over 60% in size
Target sequence (O94782 whole entry, looked up): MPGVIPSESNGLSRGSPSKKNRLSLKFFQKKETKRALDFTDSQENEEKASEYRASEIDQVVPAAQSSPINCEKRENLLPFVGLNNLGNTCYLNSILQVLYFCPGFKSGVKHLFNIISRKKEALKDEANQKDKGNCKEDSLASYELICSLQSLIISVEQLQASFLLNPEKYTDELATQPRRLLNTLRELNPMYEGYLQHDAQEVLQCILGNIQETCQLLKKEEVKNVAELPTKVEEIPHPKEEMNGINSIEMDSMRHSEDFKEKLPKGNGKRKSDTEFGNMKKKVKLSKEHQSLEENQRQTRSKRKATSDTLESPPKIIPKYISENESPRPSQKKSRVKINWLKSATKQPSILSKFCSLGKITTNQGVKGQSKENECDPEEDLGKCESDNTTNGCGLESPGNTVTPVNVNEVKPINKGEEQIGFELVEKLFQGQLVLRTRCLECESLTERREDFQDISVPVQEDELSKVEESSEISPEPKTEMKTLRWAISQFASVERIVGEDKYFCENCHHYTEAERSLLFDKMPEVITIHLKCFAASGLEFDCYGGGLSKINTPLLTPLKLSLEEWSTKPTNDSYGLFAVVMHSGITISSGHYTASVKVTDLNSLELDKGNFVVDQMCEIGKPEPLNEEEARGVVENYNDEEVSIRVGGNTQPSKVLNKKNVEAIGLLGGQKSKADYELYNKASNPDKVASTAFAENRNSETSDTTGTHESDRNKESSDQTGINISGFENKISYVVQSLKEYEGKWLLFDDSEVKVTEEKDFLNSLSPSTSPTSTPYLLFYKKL
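In this screen, compounds sit with the deubiquitinase complex (1nM) for 15 min at room temperature before Ub-Rho is added at 150nM final. Fluorescence rise is then followed for 6 reads every 60 seconds.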
Starred values were filed as active, the others as inactive; i = inactive; u = inconclusive; x = no result shown; [ ] = another dose, or the depositor's remark. The list is not random: actives were taken first. Their share in the collection is about 0.44%. The call rests on the fitted dose curve; in most records, active means well fitted curve in the direction sought with a large enough effect; inconclusive means small, poorly fitted or top-dose-only effect, or another doubt; inactive means no such curve, though single readings can be large; an effect the other way counts as inactive or inconclusive. Potency means the concentration at half of the fitted maximal effect.

SMILES | EPAC2 ag | EPAC1 ag | EPAC1 antag | EPAC2 antag | USP1 inh
CCc1nc2c(OCc3ccc(C(F)(F)F)cc3)cccn2c1N(C)C(=O)c1ccc(C)cc1 | -6% | -31% | -21% | 16µM* | x
CNS(=O)(=O)c1ccc2ccccc2c1 | 4% | 12% | -3% | -6% | -21%
COc1ccc(NC(=O)N(C)C[C@H]2Oc3ccc(NC(=O)CCC(F)(F)F)cc3C(=O)N([C@H](C)CO)C[C@@H]2C)cc1 | 0% | 3% | 23% | 3% | -24%
COc1ccccc1NC(=O)C1=C(C)Nc2nc(SCc3ccccc3F)nn2C1c1cccs1 (stereo not drawn) | x | x | x | x | -7%
Cc1cc(Nc2ccccc2)n(-c2nc3ccccc3[nH]2)n1 | 6.3µM* | 8% | -10% | 8% | -17%
CC1=CC(=O)Nc2ccccc2S1 | 13% | 8% | 4% | -5% | 22µM*
CCc1nnc(NS(=O)(=O)c2ccc(NCc3cc(Cl)cc(Cl)c3O)cc2)s1 | 2% | -26% | -22% | 18µM* | -12%
CCOc1cc(/C=N/NC(=O)c2ccc3c(c2)OCCO3)cc(Br)c1O | 9% | -5% | 71µM* | 12% | -21%
COCCn1c2nc(=O)n(-c3ccccc3)c(=O)c-2nc2ccccc21 | 89µM* | 89µM* | 213% | i | 28µM*
COc1ccc(OC)c(NC(=O)CSc2nnc3ccc4ccccc4n23)c1 | x | x | x | x | -20%
CCOCCCNc1nc2c(C)cccn2c(=O)c1/C=C1\SC(=S)N(CC(C)C)C1=O | 112µM* | 9% | 1% | -2% | u
CCCOc1ccc(C(=O)CCNC(Cc2c[nH]c3ccccc23)C(=O)O)cc1 (stereo not drawn) | 2% | -6% | -4% | -16% | -13%
CCCc1nc2c(=O)n(C)c(=O)nc-2n(C)n1 | 24% | 2% | u | u | 0.1µM*
O=C(O)c1ccccc1C1=Nc2ccc(O)cc2Oc2cc(O)ccc21 | u | 100µM* | 66% | 88% | 28µM*
O=C(O)c1cc(O)c2c(c1)[C@H]([C@H]1c3cc(C(=O)O)cc(O)c3C(=O)c3c(O[C@@H]4O[C@H](CO)[C@@H](O)[C@H](O)[C@H]4O)cccc31)c1cccc(OC3O[C@H](CO)[C@@H](O)[C@H](O)[C@H]3O)c1C2=O (stereo partly drawn) | 2% | -8% | 3.5µM* | u | 7.1µM*
COc1cc(OC)c2c(O)c3c(c(-c4c5c(c(O)c6c(OC)cc(OC)cc46)CO[C@@H](C)[C@H]5O)c2c1)[C@H](O)[C@H](C)OC3 | -21% | -33% | 35µM* | 10% | u
O=C(N/N=C/c1ccc(-c2ccc(Cl)c(C(=O)O)c2)o1)c1cc2c(ccc3ccccc32)o1 | 28% | 11% | 40µM* | 17% | -22%
C[C@@H]1CN([C@H](C)CO)S(=O)(=O)c2ccc(Br)cc2O[C@@H]1CN(C)Cc1ccc(-c2ccccc2)cc1 | 8% | -10% | -3% | 0% | 25µM*
COc1ccc(NC(=O)[C@@H]2[C@@H]3C(=O)N(C4CCCCC4)C(=O)[C@@H]3C3c4ccccc4C=CN32)cc1 (stereo partly drawn) | -8% | 3% | -1% | -5% | 32µM*
COc1cc(/C=C2/SC(=S)NC2=O)ccc1OS(=O)(=O)c1ccc(C)cc1 | 4% | 10% | 45µM* | 40µM* | u
COC(=O)C1=CO[C@@H](O[C@@H]2O[C@H](CO)[C@@H](O)[C@H](O)[C@H]2O)C2C1C=C[C@@]2(O)CO (stereo partly drawn) | 11% | -16% | 1% | 23% | u
CC(C)C[C@H]1COCCS(=O)(=O)N1Cc1cccc(C(F)(F)F)c1 | -9% | -32% | -23% | 14µM* | -37%
ON=C(c1ccccc1)c1ccc2c3c(cccc13)CC2 | 19% | 4% | 6% | 14µM* | -28%
O=C(c1ccncc1)N1N=C2CCCCCC2C1(O)C(F)(F)F (stereo not drawn) | 9% | 11% | 13% | -5% | -9%
Cc1cc(NC(=O)CSc2nnc(C)n2-c2ccccc2C)no1 | 3% | 1% | -9% | 5% | u
SMILES | EPAC2 ag | EPAC1 ag | EPAC1 antag | EPAC2 antag | USP1 inh
Cc1sc2ncn(CC(=O)NCc3ccco3)c(=O)c2c1-c1ccc(F)cc1 | -2% | 1% | -21% | 0% | -10%
CC(C)C[C@H]1COCCS(=O)(=O)N1Cc1cccc(Cl)c1 | 7% | -22% | -20% | u | -16%
COc1ccc(OC)c(/C=C2\SC(=S)N(Cc3cccnc3)C2=O)c1 | 112µM* | 9% | 4% | 10% | -17%
CSc1nc(N2CCOCC2)c2c3c(sc2n1)CCCC3 | 3% | 5% | -10% | 18µM* | -22%
CCOc1ccc(CNCCCSc2nnnn2C)cc1OC | x | x | x | x | -6%
Nc1ncnc2c1C(c1ccccc1)c1c(ccc3ccccc13)O2 (stereo not drawn) | 6% | -3% | -18% | 13µM* | x
CCOC(=O)c1c(C)sc(-c2c(-c3cc(C)ccc3C)[nH]c3c2c(=O)n(C)c(=O)n3C)c1O | x | x | x | x | 28µM*
Cn1nc(-c2ccccc2)c2nc3ccccc3nc21 | 100µM* | 9% | 10% | 291% | u
Cc1cccc(C)c1NC(=O)COC(=O)CCc1c[nH]c2ccccc12 | 16% | 5% | -28% | -5% | -9%
CCOC(=O)N(C)c1c(CC)nc2c(OCc3ccc(C(F)(F)F)cc3)cccn12 | -4% | -14% | u | 35µM* | x
Oc1ccc(Br)cc1CNc1cccc2cccnc12 | 13% | 10% | 12% | u | u
COc1ccccc1Nc1nc(-c2sc(N)nc2C)cs1 | -4% | -4% | 8% | 2% | -23%
N#CC(C(=O)NCc1ccccc1)c1nc2ccccc2nc1N1CCCC1 (stereo not drawn) | 89µM* | 16% | 59% | 115%[57.1 µM] | u
C[n+]1cccc2c(Br)ccc([O-])c21 | u | 6% | u | u | 5µM*
COc1ccc(/C=C2/SC(c3ccc(C)cc3)=NC2=O)cc1OC | 9% | 24% | 4% | 11% | u
O=C(O)c1[nH]c2ccccc2c1C(c1cc(Cl)cc([N+](=O)[O-])c1O)c1c(C(=O)O)[nH]c2ccccc12 | -4% | -5% | 25µM* | -7% | 32µM*
Cc1cccc(NC(=O)CN(C)S(=O)(=O)c2ccc3c(c2)n(C)c(=O)c(=O)n3C)c1C | 2% | 7% | 1% | -3% | -14%
O=C(CCNC(=O)c1ccccc1Cl)NCC(c1ccco1)N1CCCC1 (stereo not drawn) | 1% | -7% | 7% | 17% | -18%
Fc1ccc(-[n+]2nc(Nc3ccccc3)sc2-c2c3ccccc3cc3ccccc23)cc1 | 11% | -18% | -26% | -6% | u
O=C(N[C@@H](Cc1ccc(Br)cc1)C(=O)O)OCC1c2ccccc2-c2ccccc21 | 6% | -15% | u | -27% | -24%
